ChEMBL document CHEMBL3433997, “St. Jude Leishmania screening dataset” (2016)

How the values were obtained:
Assay type in all cases: functional
[1] = molecular target: Solute carrier family 2, facilitated glucose transporter member 1 (Homo sapiens) (UniProt P11166); assay: ST_JUDE_LEISH: Cytotoxicity at 2uM final concentration against transgenic Leishmania Mexicana promastigotes LmGLUT1 that are glucose transport deficient and complemented with the human glucose transporter GLUT1. Activity is measured by DNA content using SYBR green in vitro
[2] = molecular target: Hexose transporter 1 (Plasmodium falciparum) (UniProt O97467); assay: ST_JUDE_LEISH: Cytotoxicity at 2uM final concentration against transgenic Leishmania Mexicana promastigotes LmPfHT that are glucose transport deficient and complemented with the Plasmodium falciparum hexose transporter. Activity is measured by DNA content using SYBR green in vitro
[3] = molecular target: Glucose transporter (Leishmania mexicana) (UniProt O61059); assay: ST_JUDE_LEISH: Cytotoxicity at 2uM final concentration against transgenic Leishmania Mexicana promastigotes LmGT2 that are glucose transport deficient and complemented with the L. Mexicana glucose transporter 2. Activity is measured by DNA content using SYBR green in vitro

Chain of Solute carrier family 2, facilitated glucose transporter member 1 (Homo sapiens) (P11166 whole entry): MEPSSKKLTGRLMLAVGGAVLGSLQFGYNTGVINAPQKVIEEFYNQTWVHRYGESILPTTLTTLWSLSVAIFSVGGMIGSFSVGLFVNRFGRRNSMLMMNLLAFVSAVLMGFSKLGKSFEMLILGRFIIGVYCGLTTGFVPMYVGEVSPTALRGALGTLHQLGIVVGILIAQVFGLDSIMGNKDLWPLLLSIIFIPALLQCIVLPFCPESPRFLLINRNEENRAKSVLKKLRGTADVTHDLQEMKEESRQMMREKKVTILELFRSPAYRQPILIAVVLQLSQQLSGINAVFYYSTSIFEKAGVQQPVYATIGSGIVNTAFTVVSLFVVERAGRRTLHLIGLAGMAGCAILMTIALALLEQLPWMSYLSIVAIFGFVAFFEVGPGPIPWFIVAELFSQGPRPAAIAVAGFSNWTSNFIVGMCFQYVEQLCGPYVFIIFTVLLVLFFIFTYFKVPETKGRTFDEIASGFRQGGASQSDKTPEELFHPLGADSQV

Row | SMILES | inhibition [1] | inhibition [2] | inhibition [3]
1 | N#Cc1ccc2[nH]cc(CN3CCC4(CC3)CN(CCNCc3ccccc3)C(=O)O4)c2c1 | 4.35% | 4.4% | -0.76%
2 | O=C(Cc1c[nH]cn1)Nc1cccc(-c2cccc(-c3nc4cc(F)ccc4[nH]3)c2)c1 | -1.27% | -0.43% | -2.58%
3 | CN(C(=O)NCCc1ccccc1)C1CCN(CCCCCNC(=O)/C=C/c2ccc(Cl)c(Cl)c2)CC1 | 14.9% | 12% | 12.4%
4 | c1cncc(NCc2ccc(-c3cc4ccncc4cc3OC3CCNCC3)s2)c1 | 4.74% | 5.2% | 4.54%
5 | COc1ccc(CN(C)CCOc2ccc(NC(=O)c3cccc4c(=O)c5cc(SC)ccc5[nH]c34)cc2)cc1OC | 10.2% | 8.45% | 3.5%
6 | CC(=O)Oc1cc(C(=O)Nc2ccc(Cl)cc2)cc2ccccc12 | 7.81% | 5.31% | 5.8%
7 | CCc1cn(C)c2c(N3CCCC3=O)cc(C(=O)N[C@@H](Cc3ccccc3)[C@H](O)CNC(C)(C)CCCC(C)C)cc12 | 3.03% | 4.09% | 3.95%
8 | O=C(/C=C/c1ccc(Cl)cc1)NCCCCCN1CCC(C(=O)Nc2ccc(Cl)c(Cl)c2)CC1 | -0.38% | -2.11% | -0.64%
9 | N#Cc1ccc(CN2CCCN(Cc3cccc(NC(=O)c4ccc(Cl)c(Cl)c4)c3)CC2)cc1 | 9.73% | 7.09% | 9.89%
10 | Clc1cccc(CNC2CCN(CC3CCCCC3)CC2)c1 | 4.03% | 4.11% | 6.03%
11 | COc1ccc(CN2CCC(N3CCc4cc(NC(=O)c5cc(C)on5)ccc43)C2)cc1Cl (stereo unspecified) | -0.2% | -3.51% | 0.69%
12 | CC1CN(c2cnn(Cc3cccc(NC(=O)Nc4ccc(F)cc4[N+](=O)[O-])c3)c(=O)c2Cl)CC(C)N1 (stereo unspecified) | -2.05% | 1.66% | -0.22%
13 | Cc1nc2c(Nc3nc(-c4ccncc4)cs3)ncnc2n1-c1ccccc1Cl | 45.1% | 38.8% | 13.4%
14 | O=c1ccc2ccc(F)c3c2n1CC3CN1CCC(NCc2cccc(-c3ccccc3F)c2)CC1 (stereo unspecified) | 19.1% | 22.3% | 11.4%
15 | CC1CCc2sc(-c3nnc(SC(C)C(=O)NC4CC4)o3)cc2C1 (stereo unspecified) | -0.92% | 1.65% | 1.25%
16 | CCc1c[nH]c2c(N3CCCCS3(=O)=O)cc(C(=O)N[C@@H](Cc3ccccc3)[C@H](O)CNCc3cccc(OC)c3)cc12 | 0.82% | -0.07% | -0.23%

Row | SMILES | inhibition [1] | inhibition [2] | inhibition [3]
17 | Cn1cncc1C(=O)Nc1cccc(-c2ccc(-c3nc4cc(F)ccc4[nH]3)s2)c1 | 3.18% | 3.3% | -0.1%
18 | Cc1cccc2nc(-c3ccc(-c4ccc(CN5CCC(CCN6CCCCC6)CC5)cc4)cc3)[nH]c12 | 8.93% | 7.95% | -1.41%
19 | CCC(C)(C)C1CCc2[nH]c3ccccc3c(=O)c2C1 (stereo unspecified) | 9.6% | 26.9% | 6.59%
20 | COc1cc(NC(=O)/C=C/c2ccccc2OC(F)(F)F)cc(OCCN2CCN(CCN3CCOCC3)CC2)c1 | 3.4% | 3.05% | 2.34%
21 | CNc1ccc(CNCc2cccc(-c3ccc(-c4nc5ccccc5[nH]4)cc3)c2)cc1 | 0.78% | -1.69% | -1.34%
22 | N#Cc1cccc(Nc2nccc(Nc3ccc(Oc4ccccc4)cc3)n2)c1 | 6.87% | 5.4% | 0.2%
23 | COc1cccc(CNc2ncc(-c3ccsc3)c(-c3nccs3)n2)c1 | -0.5% | 0.89% | -0.73%
24 | Cc1nc(-c2nc(NCc3ccc4c(c3)OCO4)ncc2-c2ccsc2)sc1C | -0.05% | -0.48% | 0.68%
25 | CN(C)CCC1CCN(CCS(=O)(=O)c2cccc(Nc3ccc(-c4ccsc4)cn3)c2)CC1 | -0.36% | 0.82% | 1.59%
26 | CS(=O)(=O)c1ccc2c(c1)CCN(CCC1CCC(NC(=O)C(=Cc3ccc(Cl)cc3Cl)c3ccc(-c4ccccc4)cc3)CC1)CC2 (stereo unspecified) | -0.33% | 3.12% | 3.51%
27 | O=C(/C=C/c1ccc(Cl)c(Cl)c1)NCCCCCN1CCCC(C(=O)Nc2ccc(Cl)cc2)C1 (stereo unspecified) | 3.76% | 5.09% | 2.58%
28 | Nc1nc(N)c2c(ccc3c2ccn3CC2CC2)n1 | 2.11% | 6.17% | 0.91%
29 | COc1ccc(CC(=O)NC(CCN2CCC3(CCc4ccccc43)CC2)c2ccc(Cl)c(Cl)c2)cc1 (stereo unspecified) | 0.25% | -0.66% | -0.93%
30 | O=[N+]([O-])c1ccccc1C=NN=c1cc[nH]c2ccccc12 | -2.55% | 1.68% | -0.01%
31 | CCNc1cc(C(=O)N[C@@H](Cc2ccccc2)[C@H](O)CNC2CCC(F)(F)CC2)c(F)c(N2CCCCS2(=O)=O)c1 | -0.9% | -1.47% | -1.39%
32 | C[C@H](N[C@H]1CCCc2c1[nH]c1ccc(Br)cc21)c1ccccc1 | 2.46% | 0.78% | 0.74%
